In the supplement of paper PMC6555819:

Assays:
Assay in all cases: PBM binding z-score (relative to random genomic background probes); higher = stronger binding; sequences stand for … in GC…GCGATTGACAGCGTAGAATGAAGG
[1] = test system: FXR:RXRa (NR concentration 270 nM, RXRa partner concentration 90 nM)
Summary of the method: (§1)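 Binding z-scores were set against random background probes. The data came from custom Agilent 4×180K protein-binding microarrays carrying double-stranded probes with 34-nt variable regions, incubated 1 h with ligand-free nuclear receptor dimers. Partner-specific antibodies detected binding, and scanned fluorescence was regression-normalized.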

[2] = test system: LXRa:RXRa (NR concentration 270 nM, RXRa partner concentration 90 nM)
Summary of the method: as §1

[3] = test system: LXRa homodimer (NR concentration 270 nM)
Summary of the method: as §1

[4] = test system: LXRb:RXRa (NR concentration 270 nM, RXRa partner concentration 90 nM)
Summary of the method: as §1

[5] = test system: LXRb homodimer (NR concentration 270 nM)
Summary of the method: as §1

[6] = test system: PPARa:RXRa (NR concentration 270 nM, RXRa partner concentration 90 nM)
Summary of the method: as §1

[7] = test system: PPARg:RXRa (NR concentration 180 nM, RXRa partner concentration 90 nM)
Summary of the method: as §1

[8] = test system: PPARg:RXRa 270nM:90nM, anti-RXR (NR concentration 270 nM, RXRa partner concentration 90 nM)
Summary of the method: as §1

[9] = test system: PPARg:RXRa 30nM:10nM, anti-RXR (NR concentration 30 nM, RXRa partner concentration 10 nM)
Summary of the method: as §1

[10] = test system: PPARg:RXRa 90nM:30nM, anti-RXR (NR concentration 90 nM, RXRa partner concentration 30 nM)
Summary of the method: as §1

[11] = test system: PPARg:RXRa DBDmut IVT, anti-RXR (DBD mutation: RXRa K156A/R161A, NR concentration 270 nM, RXRa partner concentration 90 nM)
Summary of the method: as §1

[12] = test system: PPARg:RXRa IVT, anti-PPARg (NR concentration 270 nM, RXRa partner concentration 90 nM)
Summary of the method: as §1

[13] = test system: PPARg DBDmut:RXRa IVT, anti-PPARg (DBD mutation: PPARg1 K132A/R137A, NR concentration 270 nM, RXRa partner concentration 90 nM)
Summary of the method: as §1

[14] = test system: PPARg DBDmut IVT, anti-PPARg (DBD mutation: PPARg1 K132A/R137A, NR concentration 270 nM)
Summary of the method: as §1

[15] = test system: PPARg homodimer (NR concentration 180 nM)
Summary of the method: as §1

[16] = test system: PXR:RXRa (NR concentration 270 nM, RXRa partner concentration 90 nM)
Summary of the method: as §1

[17] = test system: PXR homodimer (NR concentration 270 nM)
Summary of the method: as §1

[18] = test system: RARa:RXR (NR concentration 270 nM, RXRa partner concentration 90 nM)
Summary of the method: as §1

[19] = test system: RARa homodimer (NR concentration 270 nM)
Summary of the method: as §1

[20] = test system: RARb:RXRa (NR concentration 270 nM, RXRa partner concentration 90 nM)
Summary of the method: as §1

Row | Sequence | PBM binding z-score [1] | PBM binding z-score [2] | PBM binding z-score [3] | PBM binding z-score [4] | PBM binding z-score [5] | PBM binding z-score [6] | PBM binding z-score [7] | PBM binding z-score [8] | PBM binding z-score [9] | PBM binding z-score [10] | PBM binding z-score [11] | PBM binding z-score [12] | PBM binding z-score [13] | PBM binding z-score [14] | PBM binding z-score [15] | PBM binding z-score [16] | PBM binding z-score [17] | PBM binding z-score [18] | PBM binding z-score [19] | PBM binding z-score [20]
1 | ATAGAAAGGTCGACGAGGTGAGTATACACCGTTT | 4.55 | 2.95 | 0.22 | 2.52 | 0.294 | 4.18 | 2.91 | 2.81 | 1.55 | 2.17 | 0.284 | 1.82 | 1.11 | 0.417 | 1.76 | 2.87 | 0.566 | 3.6 | 0.784 | 3.72
2 | CCTATTCGTTGACCATAAGGGCAACCGAAGCTCG | 0.737 | 0.584 | 0.874 | 0.578 | 1.19 | 0.766 | 0.4 | 0.418 | 0.115 | 0.223 | 0.434 | 0.637 | 0.0621 | 0.266 | 1.7 | 0.841 | 0.82 | 1.41 | 1.43 | 1.82
3 | TCGAGTAGGTTACCAATGGGGCATTCAGCTTTCT | 0.0683 | 1.23 | -0.798 | 0.966 | -0.683 | 1.26 | 0.191 | 1.15 | 1.14 | 1.11 | 3.39 | 2.58 | -0.0498 | -0.456 | -0.375 | 0.171 | -0.622 | 0.273 | -0.0206 | 0.992
4 | TCTGCTAGGTCAACGATGGTCAGCTCATCTGCTA | 3.56 | 2.79 | 0.0556 | 1.81 | 0.088 | 3.34 | 2.4 | 2.89 | 1.65 | 2.19 | 4 | 4.36 | 2.19 | -0.236 | 1.9 | 1.71 | -1.45 | 2.37 | -0.783 | 4.05
5 | TCATATAGGTAAAAGCTGAAAGTCGGTGTGGTAA | 0.59 | 0.549 | -0.108 | 0.664 | -0.24 | 1.41 | 0.589 | 2.74 | 3.52 | 3.25 | 4.01 | 2.14 | 1.19 | 0.683 | 0.11 | 0.239 | -0.198 | 0.257 | 0.519 | 0.0291
6 | TCTAGCAGGCCAGAGGGTCACGCAAGAGGTACGG | 1.68 | 1.54 | -0.618 | 1.93 | -1.47 | 3.24 | 2.4 | 2.99 | 1.96 | 2.57 | 0.77 | 1.31 | -0.82 | -1.03 | 0.618 | 2.62 | -0.51 | 3.55 | -0.463 | 2.84
7 | ATACCAAGATGATCGTGAGGTCGTTGATACTAAC | 1.11 | 0.576 | 0.456 | 0.892 | 0.0732 | 0.598 | 0.48 | -0.158 | 0.129 | -0.00184 | 0.165 | 0.114 | 0.181 | 0.947 | 0.378 | 1.67 | 1.32 | 1.35 | 0.361 | 0.547
8 | ATATGTAGGTTATCGGGTGATTCAGTTTGCGCAT | 0.87 | 1.16 | 0.949 | 1.33 | 0.879 | 3.39 | 5.08 | 5.04 | 2.59 | 4.28 | 7.59 | 7.22 | 2.9 | 2.24 | 1.51 | 1.07 | 1.12 | 0.995 | 1.96 | 1.15
9 | ACTTACGGGTCAACGAGGTTATATCACGCGTATA | 6.93 | 5.07 | 1.5 | 4.54 | 1.09 | 5.82 | 5.28 | 4.92 | 2.11 | 3.79 | 2.95 | 3.92 | 0.992 | 1.71 | 2.52 | 5.03 | 3.3 | 4.76 | 0.919 | 4.28
10 | TCTTGTGGATCAACAGGAGGTTAAGAAAGATCGA | 0.0119 | 1.31 | -0.115 | 0.808 | -0.625 | 1.19 | 0.00768 | 1.18 | 2.49 | 1.87 | 1.35 | 0.812 | 0.186 | 1.07 | 0.476 | 0.621 | -0.304 | 0.932 | -0.244 | 0.59
11 | GGGACTGGGGCAAAGCAGGTTACCATAAGGTTGG | 0.776 | 0.705 | 0.405 | 1.24 | 1.22 | 2.6 | 3.59 | 3.37 | 0.646 | 2.33 | 4.85 | 5.97 | 0.631 | 0.017 | 1.03 | 1.21 | 0.82 | 1.18 | -0.119 | 1.39
12 | TCTCGAAGGACACGAAGGTCAGAGCTTTCCAGAG | 1.04 | 1.12 | -0.125 | 1.03 | -0.73 | 1.91 | 0.515 | 1.8 | 2.96 | 2.27 | 1.58 | 1.03 | -0.558 | -0.971 | 1.64 | 1.54 | 0.219 | 2.12 | 0.163 | 3.34
13 | TCTTGTAGATCAACACGAGGTTAAGAAAGATCGA | 0.233 | 1.58 | 0.248 | 1.01 | -0.293 | 1.55 | 0.0854 | 1.33 | 2.58 | 1.94 | 1.48 | 1.07 | 0.862 | 1 | 0.489 | 1.05 | 0.0696 | 1.27 | 0.374 | 0.536
14 | TTACCAAGGTGAAGGTCGTTTATCCCTCTGTAGA | 1.45 | 1.55 | 0.229 | 1.54 | -0.0351 | 2.47 | 2.42 | 3.95 | 1.78 | 3.31 | 2.02 | 3.38 | 0.35 | 0.225 | 0.696 | 1.7 | 0.623 | 1.65 | -0.48 | 2.2
